Data as given in article PMC7826789 (International Journal of Molecular Sciences, 2021).

Columns and labels:
Settings in all cases: Compound Concentration (nM):1000
[1] = system: T1, RSK3(Kin.Dom.1-N-terminal)
T1 construct: gene RPS6KA2

[2] = system: T2, RSK3(Kin.Dom.2-C-terminal)
T2 construct: gene RPS6KA2

[3] = system: T3, RSK4(Kin.Dom.1-N-terminal)
T3 construct: gene RPS6KA6

[4] = system: T4, RSK4(Kin.Dom.2-C-terminal)
T4 construct: gene RPS6KA6

S6K1 = system: T5, S6K1
T5 construct: gene RPS6KB1

SBK1 = system: SBK1
SGK2 = system: SGK2
SGK3 = system: SGK3
SGK = system: T6, SGK
T6 construct: gene SGK1

SIK2 = system: SIK2
SIK = system: T7, SIK
T7 construct: gene SIK1

SLK = system: SLK
SNARK = system: T8, SNARK
T8 construct: gene NUAK2

SNRK = system: SNRK
SRC = system: SRC
SRMS = system: SRMS
SRPK1 = system: SRPK1
SRPK2 = system: SRPK2
SRPK3 = system: SRPK3
STK16 = system: STK16
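Also: KINOMEscan scanMAX binding as percent activity remaining versus control; lower means stronger binding.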

Structure (SMILES)	Percent Control [1] [%]	Percent Control [2] [%]	Percent Control [3] [%]	Percent Control [4] [%]	Percent Control (S6K1) [%]	Percent Control (SBK1) [%]	Percent Control (SGK2) [%]	Percent Control (SGK3) [%]	Percent Control (SGK) [%]	Percent Control (SIK2) [%]	Percent Control (SIK) [%]	Percent Control (SLK) [%]	Percent Control (SNARK) [%]	Percent Control (SNRK) [%]	Percent Control (SRC) [%]	Percent Control (SRMS) [%]	Percent Control (SRPK1) [%]	Percent Control (SRPK2) [%]	Percent Control (SRPK3) [%]	Percent Control (STK16) [%]
CCn1c(-c2nonc2N)nc2c(C#CC(C)(C)O)nc(OCCNC)cc21.Cl [GSK949675]	99	100	100	100	100	96	100	92	94	90	89	100	41	100	100	100	84	100	100	100
Cl.O=S1CCN(Cc2ccc(-c3ccc4ncnc(Nc5ccc(OCc6ccccc6)c(F)c5)c4c3)o2)CC1 [GW576924A]	100	100	97	100	97	100	100	78	100	81	100	100	96	100	100	100	100	100	78	100
NS(=O)(=O)c1ccc(N/N=C2\C(=O)Nc3ccc(-c4cnco4)cc32)cc1 [GW276655]	100	87	61	90	100	76	76	53	38	100	77	86	49	55	83	73	100	100	76	46
COc1ccc2c(-c3ccnc(Nc4cccc(OC(F)(F)F)c4)n3)cnn2n1 [GW810372X]	100	99	99	100	87	100	100	79	100	100	100	100	73	98	100	99	88	87	92	9.4
CN1CCN(C(=O)c2ccc(NC(=O)Nc3ccc(N(C)c4ccnc(Nc5ccc(CS(C)(=O)=O)cc5)n4)cc3)cc2)CC1.Cl [GW830263A]	84	89	74	84	37	65	73	79	57	56	92	8.9	39	78	100	77	2.3	80	7.7	15
COc1cc2ncn(-c3cc(O[C@H](C)c4ccccc4Cl)c(C(N)=O)s3)c2cc1OC [GSK237701A]	100	90	45	94	68	83	87	75	90	65	100	0.4	4.3	91	79	92	100	100	100	60
CC1=C(C(=O)Nc2ccc3[nH]ncc3c2)C(c2ccc(Cl)c(Cl)c2)CC(=O)N1 (centres unmarked) [GSK299115A]	100	89	69	80	67	73	81	48	72	87	97	98	25	100	80	88	99	100	90	85
COc1cc(C=NNc2ncnc3c2cnn3-c2ccccc2)ccc1O [GW513184X]	100	100	90	100	100	100	66	85	50	61	79	79	87	100	59	100	33	100	100	100
CCc1ccc(Oc2nccc(-c3c(-c4ccc(F)cc4)ncn3C3CCNCC3)n2)cc1 [SB-242719]	92	94	93	79	93	100	100	77	100	66	100	79	87	99	100	91	82	100	88	89
Nc1ncnc2occ(-c3ccc(NC(=O)Nc4cc(C(F)(F)F)ccc4F)cc3)c12 [GW770249X]	66	59	87	100	21	100	100	83	100	100	100	6.3	87	100	92	91	74	76	63	97
